Reference: PubChem BioAssay AID1508602 (The Scripps Research Institute Molecular Screening Center, 2020)
In all, about 650,000 compounds went through this assay and about 6,800 (1%) were called active. No stated cut-off is given here; in the data, active means activation above about 4.9%; inactive means the rest. The entries come from a sample that favours actives as a whole.

target: G-protein coupled receptor 151 (Homo sapiens) (UniProt Q8TDV0); assay: activates the human receptor GPR151, primary screen, cell-based, PathHunter beta-arrestin, luminescence (AID 1508602); details: PathHunter beta-arrestin GPR151 cells, at 11.2 µM, active compounds read high;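 further: 0% = median of compound wells and 100% = cells with positive control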
Sequence (Q8TDV0 whole entry, looked up): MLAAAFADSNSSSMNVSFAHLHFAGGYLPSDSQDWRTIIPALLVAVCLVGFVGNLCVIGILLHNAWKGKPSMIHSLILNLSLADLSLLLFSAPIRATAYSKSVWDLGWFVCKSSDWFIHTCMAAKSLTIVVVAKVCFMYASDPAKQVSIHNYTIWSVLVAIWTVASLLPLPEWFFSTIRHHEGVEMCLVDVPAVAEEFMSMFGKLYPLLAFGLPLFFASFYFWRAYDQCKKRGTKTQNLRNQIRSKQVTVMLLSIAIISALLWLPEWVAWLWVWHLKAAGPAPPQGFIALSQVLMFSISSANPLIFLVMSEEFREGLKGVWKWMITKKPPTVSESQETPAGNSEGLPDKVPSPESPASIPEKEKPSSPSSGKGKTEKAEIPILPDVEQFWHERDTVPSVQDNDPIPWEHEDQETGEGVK

| Structure (SMILES) | activation |
| --- | --- |
| COc1ccc(NC(=O)CSc2nc3n[nH]c(C)c3c(=N)n2-c2ccccc2Cl)c(OC)c1 | 0.84% (inactive) |
| CC(=O)N(c1nc(C=O)cs1)c1ccccc1F | 1.55% (inactive) |
| CC(O)Cn1c(N(C)C)nc2c1c(=O)[nH]c(=O)n2C (stereo not drawn) | -0.989% (inactive) |
| O=S(=O)(c1ccc(F)cc1)N1CCN(Cc2ccccc2F)CC1 | 0.53% (inactive) |
| CC1C(=O)NC(=O)N1c1ccc(Cl)cc1 (stereo not drawn) | 2.6% (inactive) |
| O=C(Nc1ccc(-c2ccncc2)cn1)C1COc2ccccc2O1 (stereo not drawn) | -2.03% (inactive) |
| O=C(Nc1ccc(F)c(F)c1)c1ccc(N2CC3CC(C2)c2cccc(=O)n2C3)c(NC(=O)c2ccc(Br)o2)c1 (stereo not drawn) | 2.62% (inactive) |
| COc1ccc(Br)cc1C(=O)NCC1COc2ccccc2O1 (stereo not drawn) | 5.44% (active) |
| CN(C)C(=O)c1cc(-c2cn[nH]c2)ccc1NC(=O)OCc1ccccc1 | 0.0349% (inactive) |
| CC(C)CC(C(=O)Nc1ccc([N+](=O)[O-])cc1)N1C(=O)c2ccccc2C1=O (stereo not drawn) | 2.66% (inactive) |
| C/C(=N/NC(=O)c1ccccc1)c1ccc(F)cc1 | -1.24% (inactive) |
| COc1ccccc1NC(=O)NCc1nc(-c2ccc(OC)c(OC)c2)no1 | 7.48% (active) |
| CCCCN1C(=O)S/C(=C\c2ccc(O)c([N+](=O)[O-])c2)C1=O | -1.5% (inactive) |
| O=C(NCc1ccc(F)cc1)c1nn2c(C(F)(F)F)cc(-c3cccs3)nc2c1Cl | 0.443% (inactive) |
| O=C(/C=N/Nc1ccc([N+](=O)[O-])cc1[N+](=O)[O-])c1ccco1 | 0.644% (inactive) |
| COc1ccc(-c2nc3cc(Cl)ccc3c(=O)o2)cc1OC | -0.243% (inactive) |
| Cc1cc(=O)[nH]c(SCC(=O)Nc2ccccn2)n1 | 0.382% (inactive) |
| C/C(CC(=O)Nc1cccc(F)c1)=N\NC(=O)c1cccc(C)c1 | 0.312% (inactive) |
| O=C(NCc1ccc2c(c1)OCO2)c1ccc(I)cc1 | -1.11% (inactive) |
| CC(=O)Nc1ccc(NC(=O)/C=C\C(=O)O)cc1C | 2.3% (inactive) |
| Cc1nnc(SCc2ccc(CSc3nnc(C)n3N)cc2)n1N | -2.22% (inactive) |
| CC/C(=N\N=C1/NC(=O)C(CC(=O)O)S1)c1ccc(C)cc1 (stereo not drawn) | -1.1% (inactive) |
| Cc1ccccc1Nc1nnc(SCC(=O)N(C)C)s1 | -2.99% (inactive) |
| COc1ccc(CCNc2cc(C)nc(Nc3cccc(N(C)C)c3)n2)cc1 | 8.12% (active) |

| Structure (SMILES) | activation |
| --- | --- |
| Cc1c(C)n2c(SCC(=O)Nc3ccc4c(c3)OCO4)nnc2[nH]c1=O | 1.02% (inactive) |
| COc1cc(C2C(C(=O)Nc3ccccn3)=C(C)NC3=C2C(=O)CCC3)cc(OC)c1OC (stereo not drawn) | 0.722% (inactive) |
| Cc1ccc(C(C)C)c(OCCN2CCNCC2)c1 | 0.889% (inactive) |
| COc1ccc(C2CC(c3cccs3)=NN2C(=O)CSc2nnc(CNC(=O)c3cccc(C)c3)n2Cc2ccccc2)cc1 (stereo not drawn) | -0.0797% (inactive) |
| Cn1ncc2c(Nc3cccc4ccccc34)ncnc21 | 2.47% (inactive) |
| C=CCn1c(SCC(=O)N2c3ccccc3CC2C)nc2sc(C)c(C)c2c1=O (stereo not drawn) | 0.176% (inactive) |
| CCN(CC)C(=O)C1CCCN(c2cccc(C(=O)NCCc3ccc(OC)cc3)c2)C1 (stereo not drawn) | -1.08% (inactive) |
| CCCOc1ccc(-c2ccc(-c3noc(-c4ccc(OCC)cc4)n3)cc2)cc1 | -1.32% (inactive) |
| Cc1ccc(C(C)C)c(OCCCn2ccnc2)c1 | 4.92% (active) |
| Cc1ccc2c(CNCc3ccccc3Cl)c(C(=O)O)n(Cc3ccccc3)c2c1 | 2.57% (inactive) |
| COc1ccc(C(=O)N2CCCN(c3nc4cc(C)c(C)cc4cc3C#N)CC2)cc1OC | 2.69% (inactive) |
| O=C(CC12CC3CC(CC(C3)C1)C2)Nc1ccc2oc(=O)ccc2c1 | 6.05% (active) |
| Cn1c(/C=C2\C(=O)Nc3ccccc32)nc2ccccc2c1=O | 1.31% (inactive) |
| CC(C)C(=O)NC(=S)Nc1ccccc1F | 6.35% (active) |
| CCC1(c2ccc(Cl)cc2Cl)NC(=S)N(c2ccc(C)c(C)c2)N1 (stereo not drawn) | 6.17% (active) |
| CC(=O)OCc1cn(-c2nonc2N)nn1 | 2.37% (inactive) |
| Cc1cc2c(cc1C)NC(CC(=O)Nc1ccc(Cl)cc1Cl)C(=O)N2 (stereo not drawn) | -1.58% (inactive) |
| CCOC(=O)C1=CN(C)C=C(C(=O)OCC)C1c1ccc(OC)c(Br)c1 | -0.344% (inactive) |
| CCCc1cc(=O)[nH]c(SCC(=O)Nc2ccc(C(N)=O)cc2)n1 | -0.889% (inactive) |
| COCCN1C(=O)c2ccc(C(=O)Nc3ccc(C(=O)O)cc3)cc2C1=O | -0.197% (inactive) |
| O=C(O)CCC(=O)N1N=C(c2ccc(O)cc2)CC1c1ccc(Br)cc1 (stereo not drawn) | 0.932% (inactive) |
| CC(=O)Oc1cccc(N2C(=O)C3C4c5ccccc5C(C)(c5ccccc54)C3C2=O)c1 (stereo not drawn) | 22.7% (active) |
| COc1ccc(C2(NC(=O)CCn3cnc4sc(C)c(C)c4c3=O)CCCCC2)cc1 | 4.94% (active) |
| Cc1nc(C)c(-c2csc(Nc3ccc(Br)cc3)n2)s1 | -0.252% (inactive) |

| Structure (SMILES) | activation |
| --- | --- |
| COc1ccccc1/C=C(/C#N)c1nc2ccccc2[nH]1 | -0.79% (inactive) |
| Cc1c(C(=O)Nc2ccc(F)cc2Cl)sc2ncn(CC(=O)N3CCOCC3)c(=O)c12 | -1.55% (inactive) |
| Cc1ccc(OCCN2CCNCC2)c(Cl)c1 | 0.0124% (inactive) |
| CC1(c2ccc3ccccc3c2)NC(=O)N(CC(N)=O)C1=O (stereo not drawn) | -0.0365% (inactive) |
| O=C(NCc1nc2ccccc2[nH]1)c1ccc2nc(-c3ccccc3)sc2c1 | -1.41% (inactive) |
| COC(=O)CN(C)C(=O)CC1C(=O)NCCN1Cc1ccc(OC)c(OC)c1 (stereo not drawn) | -0.568% (inactive) |
| COC(=O)NCCOc1ccc(C(C)(C)C)cc1 | 0.726% (inactive) |
| CC(=O)Nc1nc2c(s1)-c1cccc3cccc-2c13 | -0.686% (inactive) |
| CNC(=O)c1c(NC(=O)c2ccccc2F)sc2c1CCC(C(C)(C)C)C2 (stereo not drawn) | 2.94% (inactive) |
| Cc1ccccc1CC1(CO)CCCN(Cc2ccncc2)C1 (stereo not drawn) | 5.32% (active) |
| CC(NC(=O)Nc1ccc(Br)cc1Br)(C(F)(F)F)C(F)(F)F | -0.154% (inactive) |
| Cc1ccc(Cn2c(C)c3cnn(CC(=O)N4CCCC4)c(=O)c3c2C)cc1 | -0.279% (inactive) |
| CCc1ccc(N2N=C(C)/C(=C/c3ccc(-c4ccc(S(N)(=O)=O)cc4)o3)C2=O)cc1 | -0.641% (inactive) |
| COc1ccc(C2=NN(C(=O)c3cc(OC)c(OC)c(OC)c3)C(c3ccc(Cl)cc3)C2)cc1OC (stereo not drawn) | 7.04% (active) |
| CCOC(=O)c1[nH]c2ccc(OC)cc2c1NC(=O)CN(C)C | 6.75% (active) |
| CCc1ccc(S(=O)(=O)NCc2csc(-c3ccccc3)n2)cc1 | -1.08% (inactive) |
| O=C1OC(/C=C/c2cccc(Cl)c2Cl)=NC/1=C\c1cccc([N+](=O)[O-])c1 | 0.433% (inactive) |
| COc1ccc(OC)c(NC(=S)Nc2ccccn2)c1 | 9.49% (active) |
| O=C(COC(=O)C(Cc1c[nH]c2ccccc12)NC(=O)c1ccco1)c1ccc(Br)cc1 (stereo not drawn) | 0.0528% (inactive) |
| CCN1CCN(C(=O)C(C)Oc2ccc(Cl)cc2Cl)CC1 (stereo not drawn) | -0.795% (inactive) |
| Cn1c(CNc2ccc(F)cc2)c(C#N)c2ccccc21 | 0.294% (inactive) |
| CC(=O)c1cccc(-c2cccc(C(=O)Nc3ccc(N4CCOCC4)cc3)c2)c1 | -0.102% (inactive) |
| COC(=O)C1=CN(Cc2ccc(OC)cc2)C=C(C(=O)OC)C1c1ccc(O)c(OC)c1 | 1.75% (inactive) |
| C=CCSc1nnc(-c2cc(N(C)C)nc(N(C)C)n2)n1C | 3.52% (inactive) |

| Structure (SMILES) | activation |
| --- | --- |
| COc1cc2nc(-c3ccc4c(c3)C(=O)N(CCC(C)C)C4=O)oc(=O)c2cc1OC | 5.83% (active) |
| COc1ccc(CCNc2nc(-c3ccccc3)nc3c2ncn3C2CCCCC2)cc1 | 0.405% (inactive) |
| Cc1ccc(-c2csc(Nc3ccccc3)n2)c(C)c1 | 0.521% (inactive) |
| COc1cccc(NC(=O)CSc2nnc(-c3ccc(NS(C)(=O)=O)cc3)o2)c1 | 0.627% (inactive) |
| O=C1NC2(CCN(CC(=O)N3CCCCC3)CC2)Nc2ccccc21 | -0.0006% (inactive) |
| CCOc1ccc(C(=O)Nc2nnc(CC)s2)cc1[N+](=O)[O-] | 7.7% (active) |
| CC(C)N(CCNc1cc(N2CCOCC2)ncn1)C(C)C | -0.393% (inactive) |
| CC1=C(C(=O)Nc2cccc(F)c2)C(c2ccccn2)C2=C(CCCC2=O)N1 (stereo not drawn) | 4.99% (active) |
| CCOc1ccc(/C(O)=C2/C(=O)C(=O)N(CCN(CC)CC)C2c2ccc(C)cc2)c(C)c1 (stereo not drawn) | 0.496% (inactive) |
| Cc1cccc(-n2nc3c(c2NC(=O)CCC2CCCC2)CS(=O)(=O)C3)c1C | -0.834% (inactive) |
| Cn1c2ccccc2c2nnc(SCCCCC(=O)Nc3cccc4ccccc34)nc21 | -1.31% (inactive) |
| Cc1ccc(NCc2ccccc2CO)cc1 | -5.47% (inactive) |
| Cc1ccc[n+](-c2ncnc(N)c2[N+](=O)[O-])c1 | 6.28% (active) |
| CC(C)c1nc2sc3c(NCCCO)ncnc3c2c2c1COC(C)(C)C2 | 1.25% (inactive) |
| CCOC(=O)c1sc2nc(SCC(=O)N(C)Cc3ccccc3)n(Cc3ccc4c(c3)OCO4)c(=O)c2c1C | 5.39% (active) |
| Cc1cc(Cl)ccc1OCc1nc(-c2ccccc2)no1 | 1.48% (inactive) |
| CC(C)=CCC/C(C)=C/C=N/Nc1ccc(S(N)(=O)=O)cc1[N+](=O)[O-] | 1% (inactive) |
| O=C(CN1C(=O)CCC1=O)NC(c1ccccc1)c1ccccc1 | -0.973% (inactive) |
| Cc1c(Cl)cccc1-n1c(/C=C/c2cccc3ccccc23)nc2ccccc2c1=O | 1.58% (inactive) |
| CCN1/C(=C/c2ccc3cc(C)ccc3[n+]2CC)Sc2ccc(OC)cc21 | 1.84% (inactive) |
| COc1ccc(NS(=O)(=O)c2cc3c4c(c2)CC(=O)N4CCC3)cc1Cl | 3.82% (inactive) |
